# Reference: PubChem BioAssay AID1159506 (National Center for Advancing Translational Sciences (NCATS), 2015)
# Over roughly 59,000 sequences, the read-out has its median near -0.00055; the lowest 2% begin near -2. Many of the other results were omitted from the sample, so the lowest values are more common in it than they were.
# Experiment: Identification of proteins required for the processing of the EWS-FLI1 nascent transcript;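 note: robust z of luciferase light less the median z of siRNAs with the same seed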
# Details: TC32 Ewing sarcoma NR0B1-luc vs CMV-luc (EWS-FLI1 target promoter against control promoter), 48 h; screened at 20 nM (by protocol)
# Method in brief: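 TC32 Ewing sarcoma cells carrying NR0B1-promoter or CMV-promoter luciferase reporters were reverse-transfected with single siRNAs at 20 nM, three per gene genome-wide. Luminescence was read after 48 h and normalized to non-targeting controls.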
row,Sequence,seed-corrected z-score
1,UCAGGGCUCAGACAGGACU against TSC22D3,-2.02
2,UCAUGUGGCAUUUCUGGGA against LOC642852,-2.43
3,UCCGUUUCCACAUAUCUAC against SUPT20H,-0.175
4,UUCAAUCAGAUCGAAGAGC against CLK2,0.0394
5,UAUAGGAGCUCUAGGAUCU against CSTF2T,-0.439
6,UAGGUUUUCUUCGUUGUCC against MIR503HG,0.872
7,UGAGUAAACAGCCUCAGUC against CMIP,-0.223
8,CUAUAGAUGAAGUAGGUGC against EDA,1.41
9,AUAUGCUUCACCUCUUUAC against SNTB2,-2.92
10,UUCUCAGAAACUGCACGGC against SYNGR4,0.497
11,AAUCGGAUUUUGUUGAGUC against SOWAHC,-0.193
12,AACGGGAACACCGACAACA against OPRL1,-0.00815
13,AAUGGAAAUAUUCUCGACC against CNRIP1,-0.303
14,AAAGUUUAAGCAACCGUCG against RPS23P8,1.69
15,UAGGAUUAAAUUAAUCCUC against GNE,-0.0404
16,UGAUGCACCAUCACAGUCU against SUSD6,0.212
17,UAAUGUCCCAAUCGUAUUG against UXS1,0.872
18,UAUUUAGCAAUGCAGAACU against RPP25L,0.342
19,AAUAGCUGCAUAACUGUCU against CLTA,-3.36
20,UGAUCUACUAUGGUCCCUC against CPSF6,0.287
21,UCACCUACUUCGAUCUUCC against MECOM,-0.295
22,UUCAUAACGAGUUGGAGCC against RPL30,-2.42
23,UUCUCAAUCAGCACGGCCC against GPX2,-0.162

row,Sequence,seed-corrected z-score
1,AACUCCGUCAGUUCCUUCC against FAM167A,0.463
2,UCCUUGACGACAACUUUCC against LOC642677,-1.2
3,UAUCCUUCAACCAUUCUGG against DYX1C1,0.0057
4,UUGAUAUCCAGCACAUUGC against CORO2B,1.69
5,AAAAGACCAAAGCCCAUGU against RPLP1,-2.92
6,AAUCUAAUAGGAUUUGUUA against CTBP2,-0.167
7,AUACGUGAUACUUCCCUCC against MS4A13,-1.19
8,UCGGUUUUCCUCAAAAUGG against SESN1,0.94
9,AUCUGAUCCAUAUUCUCCC against DIEXF,0.628
10,UAGUUGCCUAAUUACACUG against MYO3A,-2.22
11,UGAGAUUUGAUGAUUCUGC against OR7E24,0.344
12,UUGUAGACCAUGUUGGAGC against POLE,-0.71
13,UUUGCAUUCAUAAAGAAUU against ING3,-0.246
14,UUGGUGACUGUGCGCAUCC against TACR2,-0.41
15,UGAACAUACAUCUUGAAUC against SRP19,0.739
16,UUCUCUUCCAUCUCCGCCC against TNRC18,-0.725
17,UGAUGAGCGACUCUCCUGG against C9orf142,-0.422
18,UCAUGGGUCACGUCAGCUG against SLC2A1,-0.895
19,UUCUCGAUCAAGAGCAUCC against SPEF2,-12.2
20,UCAUGAUCUAUGUAGCCCG against ODF3L1,-2.53
21,AUUUCCUUGAUUGUCAUCC against SERPINB7,-2.22
22,UGCUCCAUCACAAAGGCGG against FN3K,1.15
23,UGUGGGUUAAAAGUCAGCA against CDK4,-1.59

row,Sequence,seed-corrected z-score
1,AGGUGGAAGAGAAAUAUCU against OR4D11,-0.264
2,AAUAAAUCCAUCCUUGUUC against GUCA1C,-0.429
3,AAUGAGAUAAUGUUGGUCA against SNX29P1,-1.77
4,UAGGGUUGGACUUUUUGUC against CYB5R3,0.597
5,AUCUUGUUCCGCAUGGUCU against AMOTL2,0.501
6,ACUGUUGUCACUGCGGUGG against GPR20,-0.419
7,AUACAGAACAUAGUGGUUG against PSMD3,-1.41
8,AAUCUUGCAAGGUUACUAC against USP33,-1.31
9,UGCGUGAACCUCUUGAACA against TNFAIP2,0.027
10,ACCGUUUAAACUGAGACCC against FILIP1,1.11
11,UCACGGUGCACAAAGUUCU against ZAP70,-0.0104
12,UUUAUGCUGAGUCCCAUAG against APBB1IP,-2.98
13,UUGGGUUUCGGACCUCUCU against CBX7,0.219
14,AUGGUAGCGGAAGAAAUUC against TMEM205,-2.26
15,AACGUGUAGAUCUUCAUGA against UBXN6,-1.15
16,UUCGAGAGACUGACAUGCG against SYT14P1,-0.0146
17,UAUUCUGAGAUGCGAAGGC against SLC26A11,0.879
18,UUAAACUCAGGCUUUGGUC against HABP4,-1.03
19,UCUGGUUCCUCUUUAAGUG against RPL27A,-3.53
20,UUAAUCACCUUGUCGUUGC against ALDH3A1,-0.669
21,UUUGGAAUCCUUUACUUGG against GLE1,0.251
22,UUAACGUCCACCACCAGAG against TYMP,-0.582
23,UAGUCGAUUAAACAGAGCC against RBPJ,0.0342

row,Sequence,seed-corrected z-score
1,AUCAGAAUCAGGAUAGGCC against RND2,0.812
2,AUAACUACAGCAUCAGAGG against WDR60,0.989
3,UUGAUUUCCACUCCUUUUG against SGCD,-0.522
4,UUGGUAGACACCUCCUUGU against KRT13,0.268
5,UCCAGUAACAAUUAAUGCC against LRRC37A,0.451
6,UCCUGUUCCUUGAUAUUGU against GZMH,-0.564
7,UGAUGUACAGCUGAGGACC against ELMO2,-2.32
8,AAUGAUUUUAGAAGCCUGU against NPR3,0.11
9,UUUCCUGUAAAUCCCACAG against TSSC1,0.399
10,UUCAGUUGAAUUCCAAAGG against ARHGAP28,0.997
11,UCAUAGUUGAGCAAGGUGG against AOC3,-0.116
12,AAGCCUAUGAUGAUCACUG against C3orf52,-0.911
13,UGUCAAGUCGGGUUCACCC against CCDC97,-0.229
14,AGUUGUCCAACCAAUAGUC against EDRF1,-3.95
15,UAUGUACAGAGACACCAGG against MC5R,-2.92
16,UAGUUGUCGAUGUAAACUC against MUC2,-2.67
17,UCUUGUGCUAAAUCCCUGC against BRINP3,-0.668
18,UAUAUAUCGUGCUUGAUAC against RIPK2,0.0696
19,UUCGAUUGAAAGAAGGCCU against MYOZ1,-0.336
20,UGCCCAUCCACAUUGUCCU against REXO1,-0.116
21,UACAAUUACAUCAUCGUCC against GLT8D2,-0.139
22,UGUAGACAAAGUACUGGGC against CNTN2,-0.261
23,UCACUUGAUAACAAUCUCC against ZCWPW2,-0.645

row,Sequence,seed-corrected z-score
1,AAAUUUACCUAUGUUCUUC against PBX1,2.08
2,UUCAAUUCCAGCAACAUAA against CLDND1,-0.35
3,AUAGACAACUUUGAGGUCC against AP1S1,-0.000301
4,UCUGAUAGCAAUAACUUGG against PPCS,-0.294
5,UCAUAAGUGACAAGGCUGC against DCTN2,-0.548
6,AUACAUGUCAGCUGAGUAG against POU2AF1,-0.413
7,UAAGAUAUGAACUCUGACG against ZNF234,0.548
8,UUAGCUGCUCGGUAACUGG against EPB41,-2.39
9,UAGCAUGAAACUUUUGUUG against STK35,0.199
10,UUCCUUCCUCGUUCAUUGC against KGFLP1,-2.1
11,AAAUCUUGAUCUGUGACUC against EN2,0.225
12,AUAGUGACCACCCUCAAUC against SPTA1,0.293
13,UUUCCCAUCAGGGUUAAGC against OR2A12,-0.365
14,AAACCUAUUAGUGAGAACA against TRIML1,-0.116
15,UACGCUUGAAGUACCGAUG against SLC7A1,-2.19
16,AUUCUCGUCAGUGAGCUCC against POLR2C,-0.262
17,UUGAACUAAACAUAUCAGC against TAB3,1.2
18,UUGGUAUCGAUUUUCUACC against ATRN,-0.607
19,UUCGUGCUGGGUUAUCUCG against COL24A1,0.737
20,UCAGUAAUCAGCUUGAAUU against RPS3A,2.45
21,UGAUGAUCUACACUGAUUC against FAM91A1,-2.35
22,ACCGUGCCCAGCAUACAUC against LOC541473,-4.77
23,AUCUGGAUCGCUCAGCUCC against TMEM235,0.0464

row,Sequence,seed-corrected z-score
1,UUCCGGGCAGCAAUAAUGG against PGM5,-0.0662
2,UUCGUGACUGUCAUCAUCC against CARD11,0.437
3,ACUGGAGAUAGUGCUGUUG against SUN2,-4.61
4,UUCUUACCAGUGUUGAUGG against KIF11,-2.21
5,ACAGAUAUAGGAGAAAGCC against NUMBL,0.00267
6,UAUAGUGAAGAGAUAUGCC against ADGRL2,0.229
7,AUCGUGCUCGCUUGGAUCC against LOC729083,-0.203
8,ACAGAUAUUGUAAAUCUCC against TMEM14C,0.508
9,UGAGCAAGGUCUCCAAUCC against SH3RF3,-0.33
10,UAGUAAAUGAACGAAGGCG against MAD2L1,0.0839
11,AUUCACACCAGUAUUAGUG against KIAA1456,0.152
12,UCGUUGUUCAAACCAUUCC against ZEB2,-2.94
13,AUGGGAAUUAUGUCGGUUG against SCEL,0.236
14,UCACUUAGCAUGGGUAUUG against TMOD4,-0.648
15,AUCUAUUAUGGUUUCGAUC against BAZ1B,-0.12
16,UUCUGCUUCAUGUUGAGCC against RECQL4,-0.111
17,UCCUUGUCGAAAGAAGUGC against RMND5A,-3.27
18,AUACUGUAGACGUACCUCU against F2R,-0.762
